# Out of some 360,000 compounds screened, about 11,000 (3.1%) were called active. Not shown: some 2% with an inconclusive outcome. Many of the other results were omitted from the sample, so actives are more common in it than they were. Unmarked numbers belong to inactive results. No stated cut-off is given here; in the data, active means fluorescence intensity above about 16000; inconclusive means no clear call, values can overlap the other calls; inactive means below that.
# Experiment: compound fluorescence in toxin protease inhibitor counterscreen, primary screen, artefact control for toxin protease inhibitor project, biochemical, multiplex microsphere, HTS (AID 624483)
# Details: compound autofluorescence counterscreen, microsphere flow cytometry; active compounds read high
row,Structure (SMILES),fluorescence intensity
1,CC1=CC(=NNS(=O)(=O)c2ccc([N+](=O)[O-])cc2)CC(C)(C)C1,3700
2,COc1ccc(OC)c(NC(=O)C2(C)CCN2C(=O)Cc2ccccc2)c1 (centres undefined),3710
3,O=[N+]([O-])c1ccc(CN2CC(N3CC=CC3)CS2(=O)=O)cc1 (centres undefined),6550
4,COc1ccc(C(NC(=O)C2CCN(CCCc3ccccc3)CC2)c2cccs2)cc1 (centres undefined),3340
5,O=C(NCc1ccco1)C1CCCN1S(=O)(=O)c1ccccc1C(F)(F)F (centres undefined),4200
6,COc1ccc(S(=O)(=O)N(C)CC(=O)Nc2ccc3c(c2)OCCO3)cc1OC,3400
7,CCCOc1ccc(/C(O)=C2/C(=O)C(=O)N(CCN(C)C)C2c2ccc(OC)c(OC)c2)cc1 (centres undefined),4510
8,Cc1cccc(C)c1NC(=O)CN1CCN(c2ccc(F)cc2)CC1,5760
9,Cc1ccc(Cc2c(-c3ccc(Cl)cc3)nc3c4ccccc4ccn23)cc1,4990
10,CCCN1Cc2cccc(C(=O)Nc3ccc(S(=O)(=O)N4CCCCCC4)cc3)c2C1=O,10600
11,Cc1ccccc1Nc1nc(N)nc(CSc2ccccc2)n1,2510
12,CCCc1ccc(C(O)c2ncc(-c3cccc(OC)c3)[nH]2)cc1 (centres undefined),3420
13,COc1ccc(-c2ccc(Nc3ccc(S(=O)(=O)N4CCCC4)cc3)nn2)cc1OC,22500 (active)
14,CCOc1ccc(NC(=O)CC2NCCNC2=O)cc1 (centres undefined),4570
15,Cc1ccc(NCc2n[nH]c(=S)n2-c2ccccc2)cc1Cl,4580
16,CCN(CC)C(=O)c1ccc(NC(=O)c2sccc2-c2ccccc2)cc1,4580
17,O=C1COc2ccc(NC(=O)N3CCN(c4ccc(F)cc4)CC3)cc2N1,22400 (active)
18,CC1(C)Cc2ccccc2-c2nc(CN3CCOCC3)[nH]c(=O)c21,22300 (active)
19,COc1ccc(C(=O)N2CCCCC2c2cc(C(=O)Nc3ccc(F)c(Cl)c3)no2)cc1 (centres undefined),3750
20,O=C(COC(=O)Cc1ccccc1F)NNC(=O)c1ccc(Cl)cc1,5990
21,COC(=O)c1sccc1NS(=O)(=O)c1ccc(F)cc1F,3170
22,Cc1ccc(F)cc1NC(=O)c1cccc(N(C)C)c1,23300 (active)
23,CCCCNC(=O)Nc1c(C)cc(SC#N)cc1C,2550
24,CCCCC(=O)Nc1ccc(C(=O)NCCCn2ccnc2)cc1,10500
25,O=C(Nc1ccc(N2CCOCC2)cc1)c1cccc(S(=O)(=O)N2CCOCC2)c1,2540

row,Structure (SMILES),fluorescence intensity
1,Cc1cc2nc(-c3ccc(Cl)cc3)c(Cc3cccc(F)c3)n2c(C)c1Br,6020
2,CNc1cncc(-c2cccc(C(=O)N3CCOCC3)c2)n1,3830
3,Cc1nc2c(OCC(=O)C(C)(C)C)cccn2c1N(C)Cc1cccs1,2880
4,CC(C)NC(=O)CSc1ccccc1C(=O)NCc1ccc2c(c1)OCO2,2170
5,CCNC(=O)N1CCN(S(=O)(=O)c2ccc3c(c2)OCCCO3)CC1,5340
6,COc1ccc2c(c1OC)C(=O)OC2Nc1nc(-c2ccccc2)cs1 (centres undefined),2960
7,CSc1nc(-c2ccco2)nn1C(=O)c1ccccc1Cl,4950
8,COCCCn1c(SCC(=O)Nc2ccccc2)nnc1-c1ccncc1,3490
9,CCCNC(=O)C1(C)CCN1C(=O)C1(c2ccccc2)CC1 (centres undefined),3570
10,O=C(c1ccc2c(c1)OCO2)N1CCN(C(=O)c2ccco2)CC1,20500 (active)
11,Cc1cc(OCC(=O)N2CCN(c3ncccn3)CC2)ccc1Cl,4880
12,CCOc1cc2[nH]c(=S)n(CCCN3CCCC3=O)c(=O)c2cc1OCC,5800
13,Cc1ccc2[nH]c(=O)c(CN(CCCN(C)C)C(=O)Nc3cccc(Cl)c3)cc2c1,21500 (active)
14,CCc1nc2c(OCc3ccc(C(=O)OC)cc3)cccn2c1N(C)C(=O)C(C)C,3990
15,O=C1NC(c2ccccc2)Oc2ccccc21 (centres undefined),3320
16,O=C(CN1CCN(C/C=C/c2ccccc2)CC1)Nc1ccc(F)cc1F,4560
17,Cc1ccc(C(=O)OCC(=O)NCc2ccc3c(c2)OCO3)s1,3100
18,NC(=O)c1ccc(N2CCOCC2)nc1,2600
19,Cc1cc(NC(=O)CSCC(=O)NC(C)c2ccccc2)no1 (centres undefined),5020
20,CCn1ncc(C2=NOC(C(=O)Nc3ccccc3C(=O)OC)C2)c1C (centres undefined),21900 (active)
21,O=C(NCc1ccc(F)cc1)c1cc(C2CCCCN2C(=O)c2ccccn2)on1 (centres undefined),4420
22,CCOC(=O)c1cc(NC(=O)c2ccc(Cl)cc2)c(=O)oc1-c1ccccc1,5720
23,N[C@@H](Cc1c[nH]c2ccccc12)c1nnc(SCc2c(F)cccc2Cl)o1,22800 (active)
24,Cc1cc2ccccn2c1C(=O)c1cccc(F)c1,3460
